PubChem BioAssay AID1159580 (chemical genetic matrix, 2015)
Where “and” joins values, the source holds several entries; their conditions need not be identical. Identical values can stand only once. About 2,000 (36%) of roughly 5,500 compounds were called active. Roughly 18% stayed inconclusive and do not appear here. Cut-off read from the data, not from the text of the source: active = normalized growth mostly below about 0.91 (no sharp cut-off); inconclusive = no clear call, values can overlap the other calls; inactive = mostly above about 0.92. The list shows a part of the results.

Assay: chemical genetic growth profiling, strain panel (AID 1159580);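 note: tested at 20 µM; growth read once vehicle control cultures reached saturation at 30 °C; 1 = growth at the plate median or of vehicle wells; lower values mean less growth of the strain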
Settings: S. cerevisiae deletion strains, growth OD

Measured: normalized growth

CN/C(=C\[N+](=O)[O-])NCCSCc1ccc(CN(C)C)o1
inactive: locus YAL021C, strain ccr4, hits give low values 0.979 | locus YAL026C, strain drs2, hits give low values 0.99 | locus YAL030W, strain snc1, hits give low values 1 | locus YAL040C, strain CLN3, hits give low values 1 | locus YBL061C, strain skt5, hits give low values 0.974 | locus YBR009C, strain hhf1, hits give low values 0.998 | locus YBR021W, strain FUR4, hits give low values 1.04 | locus YBR023C, strain chs3, hits give low values 0.989 | locus YBR171W, strain sec66, hits give low values 0.989 | locus YBR229C, strain ROT2, hits give low values 1.02 | locus YBR231C, strain swc5, hits give low values 0.977 | locus YBR279W, strain paf1, hits give low values 0.991 | locus YCL011C, strain gbp2, hits give low values 0.984 | locus YCL016C, strain dcc1, hits give low values 0.986 | locus YCL029C, strain bik1, hits give low values 1 | locus YCL061C, strain MRC1 (second series), hits give low values 1.01 | locus YCL069W, strain vba3, hits give low values 0.973 | locus YCR088W, strain abp1, hits give low values 0.976 | locus YDL005C, strain med2, hits give low values 0.977 | locus YDL035C, strain GPR1, hits give low values 1.04 | locus YDL040C, strain nat1, hits give low values 0.99 | locus YDL074C, strain BRE1, hits give low values 1.07 | locus YDL101C, strain DUN1, hits give low values 1.03 | locus YDL134C, strain PPH21, hits give low values 1.03 | locus YDL185W, strain tfp1, hits give low values 0.987 | locus YDL192W, strain arf1, hits give low values 0.989 | locus YDR001C, strain nth1, hits give low values 0.982 | locus YDR069C, strain doa4, hits give low values 0.97 | locus YDR101C, strain arx1, hits give low values 1.01 | locus YDR137W, strain rgp1, hits give low values 0.975 | locus YDR150W, strain NUM1, hits give low values 1.02 | locus YDR159W, strain sac3, hits give low values 0.94 | locus YDR162C, strain NBP2, hits give low values 1.02 | locus YDR195W, strain ref2 0.943 | locus YDR297W, strain sur2, hits give low values 0.972 | locus YDR318W, strain mcm21, hits give low values 0.991 | locus YDR334W, strain swr1, hits give low values 0.977 | locus YDR335W, strain msn5, hits give low values 0.998 | locus YDR363W, strain ESC2, hits give low values 1 | locus YDR388W, hits give low values 0.995 | locus YDR392W, strain spt3, hits give low values 0.993 | locus YDR502C, strain sam2, hits give low values 0.997 | locus YEL003W, strain gim4, hits give low values 0.992 | locus YEL037C, strain rad23, hits give low values 0.986 | locus YEL061C, strain CIN8 (second series), hits give low values 0.977 | locus YEL061C, strain CIN8, hits give low values 1.01 | locus YER002W, strain NOP16, hits give low values 0.988 | locus YER015W, strain faa2, hits give low values 0.995 | locus YER016W, strain bim1, hits give low values 0.973 | locus YER110C, hits give low values 1 | locus YER111C, strain swi4, hits give low values 0.992 | locus YER155C, strain BEM2 (second series), hits give low values 0.973 | locus YER155C, strain BEM2, hits give low values 1.01 | locus YER167W, strain BCK2, hits give low values 1.02 | locus YFR010W, strain ubp6, hits give low values 0.99 | locus YGL078C, strain dbp3, hits give low values 0.986 | locus YGL086W, strain mad1, hits give low values 0.999 | locus YGL167C, strain pmr1, hits give low values 0.987 | locus YGL173C, strain kem1, hits give low values 0.989 | locus YGL227W, strain vid30, hits give low values 0.978 | locus YGL240W, strain doc1, hits give low values 0.996 | locus YGL248W, strain PDE1, hits give low values 1.04 | locus YGL253W, strain hxk2, hits give low values 0.993 | locus YGR078C, strain PAC10, hits give low values 0.997 | locus YGR135W, strain pre9, hits give low values 0.98 | locus YGR252W, strain gcn5, hits give low values 0.984 | locus YHR013C, strain ard1, hits give low values 0.952 | locus YHR027C, strain rpn1, hits give low values 1.01 | locus YHR030C, strain SLT2, hits give low values 1.02 and 0.986 | locus YHR079C, strain IRE1 (second series), hits give low values 0.982 | locus YHR079C, strain IRE1, hits give low values 0.999 | locus YHR094C, strain hxt1, hits give low values 0.983 | locus YHR129C, strain ARP1, hits give low values 1.02 | locus YHR142W, strain chs7, hits give low values 0.99 | locus YHR200W, strain rpn10, hits give low values 0.984 | locus YIL066C, strain RNR3, hits give low values 1.04 | locus YIL073C, strain SPO22, hits give low values 0.98 | locus YIL125W, strain kgd1, hits give low values 0.984 | locus YIR030C, strain dcg1, hits give low values 0.988 | locus YJL092W, strain hpr5, hits give low values 0.979 | locus YJL095W, strain BCK1 (second series), hits give low values 0.995 | locus YJL095W, strain BCK1, hits give low values 1.05 and 0.995 | locus YJL115W, strain asf1, hits give low values 0.986 | locus YJL129C, strain trk1, hits give low values 0.957 | locus YJL134W, strain LCB3, hits give low values 1.01 | locus YJL154C, strain vps35, hits give low values 0.973 | locus YJL164C, strain tpk1, hits give low values 0.996 | locus YJL166W, strain qcr8, hits give low values 0.985 | locus YJL168C, strain set2, hits give low values 0.988 | locus YJL187C, strain SWE1 (second series), hits give low values 1.04 | locus YJL187C, strain SWE1, hits give low values 0.977 | locus YJR043C, strain POL32, hits give low values 1.05 | locus YJR066W, strain TOR1, hits give low values 0.944 | locus YJR075W, strain HOC1, hits give low values 0.996
